In PubChem BioAssay (Tox21) one finds outcome, Potency and max activation data, which are given here for ten compounds.

The structures appear in SMILES notation. Unmarked numbers belong to inactive results. Inconclusive results are not listed. Activity calls are given as the source filed them. Unless noted, the call rests on the fitted dose curve; in most records, active means well fitted curve in the direction sought with a large enough effect in the repeat runs; inconclusive means weak or mixed curves; inactive means no such curve, though single readings can be large; an effect the other way counts as inactive or inconclusive.

A short description of assay [1]: qHTS assay to identify small molecule agonists of the TGF-beta/Smad signaling pathway - cell viability counter screen (AID 1346829). Further: top concentration of the series differs between compounds; nearly all actives have a fitted effect of over 45% in size. The gist of the method: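 Tox21 qHTS format: SBE-bla HEK 293T cells treated with DMSO-dissolved compounds for 5 hr; CellTiter-Glo luminescence after 30 min at room temperature.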
The nature of assay [2]: qHTS assay to identify small molecule agonists of the TGF-beta/Smad signaling pathway (AID 1346859; active means well fitted activation curve with a large enough effect in the signal ratio in the repeat runs, not every such curve was filed as active; the % refers to the signal ratio; further: series mostly up to about 77 µM). The gist of the method:
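Beta-lactamase reporter activity downstream of Smad binding elements was measured in stably transfected HEK 293T cells; compounds were incubated for 5 hr, substrate for 2 hr at room temperature.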

Assay [3] concerns the target Thyrotropin-releasing hormone receptor (Homo sapiens) (UniProt P34981). Briefly: qHTS assay to identify small molecule agonists of the thyrotropin-releasing hormone receptor (TRHR) signaling pathway (AID 1346891; calls by dose curve;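 further: HEK293 cells expressing TRHR with calcium dye readout; series mostly up to about 58 µM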). The essentials: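 Overnight-plated (18 h, 37 °C, 5% CO2) TRHR-Hek293 cells; 2 h calcium dye at 37 °C; compound in DMSO; 3-min kinetic fluorescence read.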
Background: In qHTS, concentration-response curves come from the screen itself.

Assay [4] in a line: Human pregnane X receptor (PXR) small molecule agonists, qHTS cell viability counter screen (AID 1346977). Further: nearly all actives have a fitted effect of over 50% in size. The gist of the method:
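After a 5hr pre-incubation, PXR-Luc HepG2 cells received compounds plus positive control in DMSO and were kept 24hr at 37C. Cell viability was quantified by fluorescence from CellTiter-Fluor added for the final hour.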

A short description of assay [5]: Caspase-3/7 induction in HepG2 cells by small molecules, qHTS assay (AID 1346978). Further: nearly all actives have a fitted effect of over 15% in size. The essentials:
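Wild-type HepG2 cells, 2,000/well, settled 5 hr at 37 C and 5% CO2, then compound-treated for 17 hr; caspase-3/7 activity read by luminescent Caspase-Glo 3/7 after 30 min at room temperature.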

The nature of assay [6]: Caspase-3/7 induction in CHO-K1 cells by small molecules, qHTS assay (AID 1346980). Further: nearly all actives have a fitted effect of over 15% in size. The gist of the method:
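Wild-type CHO-K1 cells exposed to compounds for 17hr at 37 C, 5% CO2. Caspase-3/7 activity then measured by Caspase-Glo 3/7 luminescence after 30min at room temperature.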

A short description of assay [7]: Caspase-3/7 induction in HepG2 cells by small molecules, qHTS cell viability counter screen (AID 1346981). Further: series mostly up to about 92 µM; nearly all actives have a fitted effect of over 30% in size. The gist of the method:
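CellTiter-Fluor fluorescence measured viability in the same wells used for Caspase-Glo 3/7. HepG2 (wild type) at 2,000 cells/well were pre-incubated 5 hr, dosed, and given reagent at 16 hr, with 1 hr further at 37C.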

Assay [8] has as its target Nuclear receptor subfamily 1 group I member 2 (Homo sapiens) (UniProt O75469). In words: Human pregnane X receptor (PXR) small molecule agonists, qHTS assay (AID 1346982). Further: nearly all actives have a fitted effect of over 35% in size. Further: potency means the concentration at half of the fitted maximal effect. The gist of the method:
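Agonist mode: luminescence from ONE-Glo after 24 h compound exposure at 37C in HepG2 cells carrying hPXR-responsive CYP3A4 luciferase, plated in charcoal-stripped serum medium 5 h beforehand.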

Assay [9] addresses Cytochrome P450 2D6 (Homo sapiens) (UniProt P10635). Briefly: Cytochrome P450 Family 2 Subfamily D Member 6 (CYP2D6) small molecule antagonists: luciferase reporter qHTS assay (AID 1671196). Further: series mostly up to about 120 µM; nearly all actives have a fitted effect of over 50% in size. The essentials: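 CYP2D6 activity was followed as luminescence from its luciferin product after a 1 h NADPH-driven reaction at room temperature. Enzyme-substrate mix and compound were pre-incubated for 10 min, and the signal was read 20 min after adding detection reagent.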

Assay [10] deals with Cytochrome P450 2C19 (Homo sapiens) (UniProt P33261). Briefly: Cytochrome P450 Family 2 Subfamily C Member 19 (CYP2C19) small molecule antagonists: luciferase reporter qHTS assay (AID 1671197). Further: nearly all actives have a fitted effect of over 65% in size. Further: potency means the concentration at half of the fitted maximal effect. The essentials: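 Relative luminescence units recorded 20 min after the detection reagent stopped a 1 h, 37C CYP2C19 reaction on proluciferin substrate, which was started by NADPH regeneration following 10 min room-temperature compound preincubation; ketoconazole positive control.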
Background: A reporter such as luciferase makes a cellular process visible.

For assay [11], the target named is Cytochrome P450 2C9 (Homo sapiens) (UniProt P11712). In words: Cytochrome P450 Family 2 Subfamily C Member 9 (CYP2C9) small molecule antagonists: luciferase reporter qHTS assay (AID 1671198). Further: nearly all actives have a fitted effect of over 50% in size. Further: potency means the concentration at half of the fitted maximal effect. The essentials:
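P450-Glo proluciferin substrate with CYP2C9 enzyme; 10 min RT preincubation, then NADPH regeneration 1 h at 37C; luciferin detection reagent 20 min RT, luminescence in relative luminescence units.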

For assay [12], the target named is Voltage-gated inwardly rectifying potassium channel KCNH2 (Homo sapiens) (UniProt Q12809). In words: Human Ether-a-go-go-Related Gene (hERG) channel small molecule antagonists: fluorescence cell-based qHTS assay (AID 1671200).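 Further: hERG-expressing U2OS cells given a thallium stimulus after FluxOR II dye loading; series mostly up to about 77 µM; nearly all actives have a fitted effect of over 50% in size.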 The essentials: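 Cell line hERG-U2OS; dye FluxOR II, 1 h RT dark; Tl+ stimulus; ex 480/em 540 nm, read each second for 2 min.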
For assay [13], the target named is Cytochrome P450 3A4 (Homo sapiens) (UniProt P08684). Briefly: Cytochrome P450 Family 3 Subfamily A Member 4 (CYP3A4) small molecule antagonists: luciferase reporter qHTS assay (AID 1671201). The essentials:
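Room-temperature assay throughout: 10 min compound–enzyme/substrate preincubation, 1 h reaction after NADPH regeneration solution, 20 min detection. Luciferin formed from proluciferin substrate is quantified by luminescence.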

Assay [14] in a line: Caspase-3/7 induction in CHO-K1 cells by small molecules, qHTS cell viability counter screen (AID 1346979). Further: nearly all actives have a fitted effect of over 35% in size. The essentials: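 Multiplexed with Caspase-Glo 3/7 in CHO-K1 cells, this counter screen added CellTiter-Fluor after 16hr of compound exposure and recorded fluorescence 1hr later.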
In assay [15] the target is Cytochrome P450 1A2 (Homo sapiens) (UniProt P05177). Briefly: Cytochrome P450 Family 1 Subfamily A Member 2 (CYP1A2) small molecule antagonists: luciferase reporter qHTS assay (AID 1671199). Further: nearly all actives have a fitted effect of over 50% in size. Further: potency means the concentration at half of the fitted maximal effect. The essentials:
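Luminescence from luciferin formed by CYP1A2 from a proluciferin substrate, read 20 min after detection reagent. Compound was pre-incubated 10 min with enzyme-substrate, and reaction started with NADPH regeneration solution for 1 h at room temperature; furafylline control.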

The target in assay [16] is Nuclear receptor subfamily 1 group I member 2 (Rattus norvegicus) (UniProt Q9R1A7). Briefly: Rat pregnane X receptor (rPXR) activation by small molecules, qHTS assay (AID 1346983). Further: nearly all actives have a fitted effect of over 20% in size. The settings on record: rPXR luciferase reporter cells, One-Glo luminescence, 24 h; hits give high values. The essentials:
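Cell-based rPXR activation assay: rPXR cells, 2,000 per well, rested 5hr at 37 C, then exposed to compounds in DMSO for 24 hr at 37 C. Luciferase activity read by One-Glo luminescence after 30 min at room temperature.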

For assay [17], the target named is Nuclear receptor subfamily 1 group I member 2 (Homo sapiens) (UniProt O75469). In words: CYP3A4 induction through human pregnane X receptor (PXR) by small molecules, qHTS assay (AID 1346984). Further: nearly all actives have a fitted effect of over 40% in size. The gist of the method: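 Read-out is luminescence after One-Glo addition, following a 3 hr, 37C incubation with Luciferin-IPA CYP3A4 substrate (3uM final). Before that, compounds were on DPX-2 cells (HepG2 co-transfected with PXR element plus CYP3A4-promoter luciferase) for 24 hr at 37C.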

For assay [18] the target is unchanged. In words: Human pregnane X receptor (PXR) activation by small molecules, qHTS assay (AID 1346985). Further: nearly all actives have a fitted effect of over 40% in size. The gist of the method:
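DPX-2 cells (HepG2 co-transfected with a PXR response element and a CYP3A4-promoter luciferase construct) were seeded at 2,000 per well, rested 5 hr at 37C, then exposed to DMSO-dissolved compounds for 24 hr. Activation was read as luciferase luminescence.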
On the % scale 0 is the no-effect control and ±100 the full control effect.

Sequence of Cytochrome P450 1A2 (Homo sapiens) (P05177 whole entry, looked up): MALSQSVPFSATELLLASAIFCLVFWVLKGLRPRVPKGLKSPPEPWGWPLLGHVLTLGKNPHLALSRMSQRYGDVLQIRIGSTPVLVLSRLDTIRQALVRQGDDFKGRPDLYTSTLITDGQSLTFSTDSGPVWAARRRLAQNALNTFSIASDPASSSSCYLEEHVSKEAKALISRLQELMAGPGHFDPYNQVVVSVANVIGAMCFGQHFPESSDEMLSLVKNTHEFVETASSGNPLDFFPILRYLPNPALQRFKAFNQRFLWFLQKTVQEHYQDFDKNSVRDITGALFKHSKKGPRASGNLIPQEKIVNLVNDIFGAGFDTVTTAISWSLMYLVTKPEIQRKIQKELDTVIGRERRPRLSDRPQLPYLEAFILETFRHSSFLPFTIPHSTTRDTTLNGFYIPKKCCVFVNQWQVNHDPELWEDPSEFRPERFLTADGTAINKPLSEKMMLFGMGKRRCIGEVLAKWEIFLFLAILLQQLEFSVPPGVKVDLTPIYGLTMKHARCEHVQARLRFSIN
Sequence of Cytochrome P450 2C9 (Homo sapiens) (P11712 whole entry, looked up): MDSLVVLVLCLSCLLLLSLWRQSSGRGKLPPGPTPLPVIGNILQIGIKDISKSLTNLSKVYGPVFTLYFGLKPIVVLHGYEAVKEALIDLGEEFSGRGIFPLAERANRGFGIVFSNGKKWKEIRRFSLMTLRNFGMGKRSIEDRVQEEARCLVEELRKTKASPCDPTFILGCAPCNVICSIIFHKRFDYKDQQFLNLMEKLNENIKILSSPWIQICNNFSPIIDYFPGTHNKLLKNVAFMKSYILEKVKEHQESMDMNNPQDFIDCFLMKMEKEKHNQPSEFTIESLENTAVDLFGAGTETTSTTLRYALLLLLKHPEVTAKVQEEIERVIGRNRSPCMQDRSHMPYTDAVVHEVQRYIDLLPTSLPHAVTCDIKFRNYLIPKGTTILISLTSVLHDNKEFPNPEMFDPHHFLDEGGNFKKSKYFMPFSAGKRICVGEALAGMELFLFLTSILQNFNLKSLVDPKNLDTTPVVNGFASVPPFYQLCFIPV
Sequence of Nuclear receptor subfamily 1 group I member 2 (Homo sapiens) (O75469 whole entry, looked up): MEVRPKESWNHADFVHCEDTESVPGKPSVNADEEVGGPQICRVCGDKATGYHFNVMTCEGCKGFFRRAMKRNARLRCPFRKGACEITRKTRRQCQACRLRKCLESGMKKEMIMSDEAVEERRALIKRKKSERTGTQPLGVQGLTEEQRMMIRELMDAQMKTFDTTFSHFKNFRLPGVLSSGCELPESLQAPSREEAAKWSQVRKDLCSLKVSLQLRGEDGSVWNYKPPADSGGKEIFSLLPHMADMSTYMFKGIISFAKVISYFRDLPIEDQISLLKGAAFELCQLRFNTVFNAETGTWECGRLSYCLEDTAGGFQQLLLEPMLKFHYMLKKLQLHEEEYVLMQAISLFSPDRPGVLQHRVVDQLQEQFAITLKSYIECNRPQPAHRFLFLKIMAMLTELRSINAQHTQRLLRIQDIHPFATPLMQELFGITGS
Sequence of Cytochrome P450 2D6 (Homo sapiens) (P10635 whole entry, looked up): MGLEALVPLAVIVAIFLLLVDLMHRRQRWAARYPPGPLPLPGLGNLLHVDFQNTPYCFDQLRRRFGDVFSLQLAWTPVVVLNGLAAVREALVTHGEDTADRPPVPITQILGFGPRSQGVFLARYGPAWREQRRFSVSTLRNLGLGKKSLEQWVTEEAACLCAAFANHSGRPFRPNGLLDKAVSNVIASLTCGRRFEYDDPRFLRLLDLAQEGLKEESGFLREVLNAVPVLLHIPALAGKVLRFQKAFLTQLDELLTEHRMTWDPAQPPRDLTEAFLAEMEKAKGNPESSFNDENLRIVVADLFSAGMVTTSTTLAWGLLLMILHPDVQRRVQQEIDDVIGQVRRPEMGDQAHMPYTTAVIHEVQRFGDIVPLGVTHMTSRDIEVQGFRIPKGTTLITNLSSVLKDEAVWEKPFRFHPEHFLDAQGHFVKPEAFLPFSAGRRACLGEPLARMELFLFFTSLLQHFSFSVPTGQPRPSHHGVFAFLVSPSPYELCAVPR
Sequence of Cytochrome P450 2C19 (Homo sapiens) (P33261 whole entry, looked up): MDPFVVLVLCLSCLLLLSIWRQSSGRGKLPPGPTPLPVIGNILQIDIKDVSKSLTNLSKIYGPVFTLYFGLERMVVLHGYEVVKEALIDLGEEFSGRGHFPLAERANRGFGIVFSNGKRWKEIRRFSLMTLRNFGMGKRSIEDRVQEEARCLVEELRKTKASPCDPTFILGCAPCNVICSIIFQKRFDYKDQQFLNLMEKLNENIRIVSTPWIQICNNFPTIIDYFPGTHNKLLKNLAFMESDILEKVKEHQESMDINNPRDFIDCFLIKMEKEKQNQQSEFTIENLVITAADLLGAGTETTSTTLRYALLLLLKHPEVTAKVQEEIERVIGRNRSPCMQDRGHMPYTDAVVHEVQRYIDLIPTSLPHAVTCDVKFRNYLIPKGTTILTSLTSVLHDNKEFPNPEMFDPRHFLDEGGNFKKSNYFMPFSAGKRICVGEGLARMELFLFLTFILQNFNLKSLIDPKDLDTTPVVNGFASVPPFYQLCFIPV
Sequence of Thyrotropin-releasing hormone receptor (Homo sapiens) (P34981 whole entry, looked up): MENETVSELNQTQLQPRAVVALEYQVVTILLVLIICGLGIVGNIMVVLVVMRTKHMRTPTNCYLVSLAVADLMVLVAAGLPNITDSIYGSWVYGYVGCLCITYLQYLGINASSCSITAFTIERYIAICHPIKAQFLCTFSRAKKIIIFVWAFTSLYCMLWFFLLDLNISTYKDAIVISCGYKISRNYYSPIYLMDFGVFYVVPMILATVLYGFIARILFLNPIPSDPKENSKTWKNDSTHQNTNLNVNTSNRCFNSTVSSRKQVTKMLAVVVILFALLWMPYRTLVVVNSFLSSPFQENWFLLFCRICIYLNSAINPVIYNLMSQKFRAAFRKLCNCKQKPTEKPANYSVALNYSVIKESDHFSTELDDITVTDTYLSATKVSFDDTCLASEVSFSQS
Sequence of Voltage-gated inwardly rectifying potassium channel KCNH2 (Homo sapiens) (Q12809 whole entry, looked up): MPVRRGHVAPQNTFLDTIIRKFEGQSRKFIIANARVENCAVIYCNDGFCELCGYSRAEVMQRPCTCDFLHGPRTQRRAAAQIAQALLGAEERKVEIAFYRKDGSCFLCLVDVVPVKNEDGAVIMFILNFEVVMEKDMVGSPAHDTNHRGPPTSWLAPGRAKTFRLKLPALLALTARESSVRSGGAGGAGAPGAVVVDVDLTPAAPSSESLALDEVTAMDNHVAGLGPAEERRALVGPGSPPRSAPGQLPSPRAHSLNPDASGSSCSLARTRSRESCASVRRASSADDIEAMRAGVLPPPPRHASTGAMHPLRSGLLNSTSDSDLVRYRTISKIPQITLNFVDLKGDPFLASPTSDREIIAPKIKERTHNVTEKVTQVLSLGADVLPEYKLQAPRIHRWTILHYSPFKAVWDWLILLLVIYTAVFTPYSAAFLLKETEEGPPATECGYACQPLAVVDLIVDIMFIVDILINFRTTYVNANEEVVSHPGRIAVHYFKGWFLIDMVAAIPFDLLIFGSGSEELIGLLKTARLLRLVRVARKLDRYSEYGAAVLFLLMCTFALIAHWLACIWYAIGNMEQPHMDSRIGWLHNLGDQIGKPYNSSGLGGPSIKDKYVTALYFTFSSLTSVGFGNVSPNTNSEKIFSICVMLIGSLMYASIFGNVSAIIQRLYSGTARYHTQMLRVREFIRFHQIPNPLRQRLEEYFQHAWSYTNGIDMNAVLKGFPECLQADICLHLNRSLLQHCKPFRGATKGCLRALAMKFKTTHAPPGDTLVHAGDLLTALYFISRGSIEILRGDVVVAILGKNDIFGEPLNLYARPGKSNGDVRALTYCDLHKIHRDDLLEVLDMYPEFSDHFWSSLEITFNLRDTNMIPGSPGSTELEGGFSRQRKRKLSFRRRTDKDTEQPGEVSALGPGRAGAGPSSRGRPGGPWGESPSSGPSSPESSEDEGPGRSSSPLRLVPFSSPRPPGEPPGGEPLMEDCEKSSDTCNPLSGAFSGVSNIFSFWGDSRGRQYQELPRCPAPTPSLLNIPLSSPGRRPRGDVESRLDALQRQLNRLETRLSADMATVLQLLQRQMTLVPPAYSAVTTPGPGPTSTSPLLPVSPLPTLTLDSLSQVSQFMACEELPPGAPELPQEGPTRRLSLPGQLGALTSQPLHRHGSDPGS
Sequence of Cytochrome P450 3A4 (Homo sapiens) (P08684 whole entry, looked up): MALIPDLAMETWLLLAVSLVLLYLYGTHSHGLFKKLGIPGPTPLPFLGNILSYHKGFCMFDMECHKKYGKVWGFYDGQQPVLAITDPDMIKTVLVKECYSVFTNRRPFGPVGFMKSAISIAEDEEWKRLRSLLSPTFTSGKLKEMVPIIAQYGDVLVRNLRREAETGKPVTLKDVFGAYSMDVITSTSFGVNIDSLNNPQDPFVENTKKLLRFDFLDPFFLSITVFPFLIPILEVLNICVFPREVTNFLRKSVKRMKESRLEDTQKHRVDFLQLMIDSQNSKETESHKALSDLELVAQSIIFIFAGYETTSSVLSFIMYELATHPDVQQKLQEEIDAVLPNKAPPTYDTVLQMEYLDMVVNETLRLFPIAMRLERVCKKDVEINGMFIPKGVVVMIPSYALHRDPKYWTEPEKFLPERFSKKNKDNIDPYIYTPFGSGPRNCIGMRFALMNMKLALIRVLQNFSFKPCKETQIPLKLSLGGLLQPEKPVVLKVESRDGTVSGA
Sequence of Nuclear receptor subfamily 1 group I member 2 (Rattus norvegicus) (Q9R1A7 whole entry, looked up): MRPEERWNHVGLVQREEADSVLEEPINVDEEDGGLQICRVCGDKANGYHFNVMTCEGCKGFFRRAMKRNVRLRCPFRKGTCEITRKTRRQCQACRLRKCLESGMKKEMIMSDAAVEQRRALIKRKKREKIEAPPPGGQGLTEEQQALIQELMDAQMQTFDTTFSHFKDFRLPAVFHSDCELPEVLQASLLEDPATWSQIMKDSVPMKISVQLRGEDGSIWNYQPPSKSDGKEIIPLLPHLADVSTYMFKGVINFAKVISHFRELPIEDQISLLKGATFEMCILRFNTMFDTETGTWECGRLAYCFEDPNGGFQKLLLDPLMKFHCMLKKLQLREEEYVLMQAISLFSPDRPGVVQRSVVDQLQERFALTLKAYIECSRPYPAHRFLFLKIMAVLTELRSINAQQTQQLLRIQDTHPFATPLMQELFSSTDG

Take `CC(C)COC(=O)c1ccccc1`: the result in assay [1], in assay [2], in [3], in assay [4], in assay [5] and in assay [6] was inactive. The outcome in [7] was inactive. The Potency result in [8], in assay [9], in [10], in [11], in assay [12] and in assay [13] was “inactive” each time.
In the case of `O=C(O)CSCC(=O)NC1CCSC1=O` (configuration not stated), the compound was classed as inactive in assay [1], in assay [2], in [3], in [4], in assay [5] and in assay [7]. In addition, the Potency result in assay [14], in assay [8], in [9], in assay [10], in [11] and in assay [15] was “inactive” in each case. Also, the Potency entry in [13] was “inactive”.
As for `Cc1c(N)cccc1Cl`, the call in assay [1], in assay [2], in assay [3], in assay [4], in [5] and in assay [6] was inactive. Further, the call in assay [7] was inactive. In addition, the Potency result in assay [14], in assay [8], in assay [10] and in assay [13] was “inactive” in each case. Further, the Potency in assay [15] is 11.3 µM (active).
As to `C=Cc1ccc(C(C)(C)C)cc1`, the outcome in assay [1], in assay [2], in assay [3], in assay [4], in [5] and in assay [6] was inactive. Also, the call in [7] was inactive. For the same compound, the Potency result in [14], in [8], in assay [11], in [15], in assay [12] and in assay [13] was “inactive” in each case.
Take `ONc1ccccc1`: the result in assay [1], in [2], in assay [3], in [4], in assay [5] and in assay [6] was inactive. Also, the result in assay [7] was inactive. Also, the Potency entry in [14], in [12] and in assay [13] was “inactive” each time. Also, the Potency in [10] was 88.5 µM (active); in [15] it was 14 µM (active).
Consider `C=C(C)[C@@H]1CC=C(C)CC1`, for which the compound was called inactive in assay [1], in assay [2], in assay [4], in assay [5], in assay [6] and in assay [7]. For the same compound, the Potency entry in [14], in assay [8], in assay [9], in assay [10], in [11] and in assay [12] was “inactive” in each case. For the same compound, in assay [13], the Potency result was “inactive”.
On to `CC(=O)OC(C)=O`, for which the result in assay [1], in assay [2], in assay [4] and in assay [7] was inactive. Further, the Potency entry in [14], in assay [8], in [11], in assay [15], in [12] and in assay [13] was “inactive” each time. The Potency in assay [10] is 72.3 µM (active).
In the case of `CCCC(=O)OC/C=C(\C)CCC=C(C)C`, the compound was called inactive in assay [1], in [2], in assay [5] and in assay [7]. The Potency result in assay [14], in assay [8], in [9], in assay [10] and in [13] was “inactive” in each case.
For the compound `CCCC(CC)c1ccccc1` (configuration not stated), the result in [1], in [2], in assay [4], in assay [5], in assay [6] and in assay [7] was inactive. The Potency result in assay [14], in [9], in assay [10], in assay [11], in assay [15] and in assay [13] was “inactive” each time.
Regarding `CC(C)=CCC[C@@](C)(O)[C@H]1CC=C(C)CC1`, the outcome in [1], in assay [2], in [5], in [6] and in [7] was inactive. Also, the Potency entry in [14], in assay [17], in assay [18], in [9] and in [12] was “inactive” each time. The figures for the Potency in assay [8], in assay [10] and in [11] were 29.8 µM (active), 8.71 µM (active) and 17.4 µM (active), respectively. Besides, in assay [16], the max activation is 1.39%.
